# Screening data: PubChem BioAssay, several laboratories
# Compounds with a hit are over-represented: about 27% of the library has one in this group of screens.
# CYP2C9 inhib – blockers of cytochrome P450 2C9 activity – biochemical, luminescence, ADME assay, primary screen; CYP2C9 Supersomes, luciferin-H conversion; inhibition, % at 5 µM; P11712; 20% of 96,000 active;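 active = blocking of liver enzyme CYP2C9 beyond about 50% at 5 µM, limit read from the data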
# Cav32 inh – Cav3.2 calcium influx blockers – cell-based, Fluo-4 calcium fluorescence, FDSS, MLSMR library, primary screen. Voltage-dependent T-type calcium channel subunit alpha-1H (Homo sapiens), O95180. 4% of 100,000 active. Cav3.2-expressing cells; stronger effect = lower value. B-score at 10 µM;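 active = single-dose well whose peak fluorescence ratio is a statistical outlier from its plate by either plate-standardised score or position-corrected B-score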
# CYP2C19 activ – human CYP2C19 activators, primary screen, biochemical, luminescence. Cytochrome P450 2C19 (Homo sapiens), P33261. recombinant CYP2C19, luciferin-H EGE luminescence; stronger effect = higher value; 0 = fully inhibited enzyme, 1 = untreated enzyme. activation factor at 5 µM. 96,000 tested, under 10 active. AID 1025, 2008;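 active = activation factor of at least 2 at 5 µM in the primary screen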;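 also: 0 = wells with 2.5 mM tranylcypromine and 1 = vehicle-only wells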
# Target sequence (P33261 whole entry, looked up): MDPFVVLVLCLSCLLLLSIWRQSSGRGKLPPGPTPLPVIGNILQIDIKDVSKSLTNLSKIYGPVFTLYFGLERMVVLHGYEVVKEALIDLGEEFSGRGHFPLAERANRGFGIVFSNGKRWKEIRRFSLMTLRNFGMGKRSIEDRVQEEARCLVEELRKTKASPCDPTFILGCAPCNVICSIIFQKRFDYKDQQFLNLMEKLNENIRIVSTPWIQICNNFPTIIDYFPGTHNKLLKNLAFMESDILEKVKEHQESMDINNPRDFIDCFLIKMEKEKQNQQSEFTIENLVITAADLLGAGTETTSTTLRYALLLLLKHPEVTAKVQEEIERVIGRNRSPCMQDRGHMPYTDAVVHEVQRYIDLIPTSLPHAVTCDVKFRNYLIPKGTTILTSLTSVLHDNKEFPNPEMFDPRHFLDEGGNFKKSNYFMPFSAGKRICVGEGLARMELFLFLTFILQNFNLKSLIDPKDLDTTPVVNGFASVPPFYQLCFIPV
# CYP2C9 activ – human CYP2C9 activators, primary screen, biochemical, luminescence | AID 1024, 2008 | recombinant CYP2C9, luciferin-H conversion; stronger effect = higher value; factor 1 = untreated enzyme, 0 = blocked | 1.4% of 96,000 active | activation factor at 5 µM;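 active = activation factor of 2 or more for CYP2C9 at a 5 µM dose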;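 also: 0 = sulfaphenazole-blocked wells and 1 = vehicle-only wells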
# CYP2C19 inhib – blockers of cytochrome P450 2C19 activity – biochemical, luminescence, ADME assay, primary screen | P33261 | CYP2C19 Supersomes, luciferin-H EGE luminescence, 30 min | inhibition, % at 5 µM | 21% of 96,000 active | AID 778, 2007;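 active = CYP2C19 inhibition above a set limit at 5 µM in the primary screen, cut at about 50% in these data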;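 also: plate controls were negative control wells for no effect and 2.5 mM tranylcypromine positive control for full effect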
# * marks the source's active call; other numbers are inactive results; · = no result given.
SMILES,CYP2C9 inhib,Cav32 inh,CYP2C19 activ,CYP2C9 activ,CYP2C19 inhib
CCc1ccc(C(=O)CC2(O)C(=O)N(CN3CCOCC3)c3ccccc32)cc1 (centres undefined),-7,-0.11,0.7,1.1,25
CC(C)CNS(=O)(=O)c1ccc(CCC(=O)Nc2cc(Cl)ccc2Oc2ccccc2)cc1,73*,-6.2*,0.5,0.3,45
CCCCn1c(CCC)nc([N+](=O)[O-])c1Sc1ccc(Cl)cn1,·,-9*,·,·,·
O=C(CSc1cn(Cc2ccccc2)c2ccccc12)N1CCOCC1,21,-0.42,0.1,0.8,88*
O=C(CSc1nc2ccccc2c(=O)n1-c1ccccc1)N1CCCC1,51*,-0.2,0.7,0.5,34
CC(CCc1ccccc1)NC(=O)C(Cc1ccccc1)NS(=O)(=O)c1cccs1 (centres undefined),79*,-3.7,0.2,0.2,76*
CC(C)(C)NC(=O)C(c1ccccc1F)N(Cc1ccco1)C(=O)c1csnn1 (centres undefined),-4,0.37,0.8,1,16
CCOC(=O)c1cnc(Nc2nc3ccccc3o2)nc1CN1CCN(C)CC1,-5,·,1,1,4
CCc1nnc(NC(=O)CN2CCN(C3CCCCC3)CC2)s1,-9,0.024,1.1,1.1,-12
Cc1ccc(C(=O)NC=C(Cl)Cl)cc1,4,-1.3,0.9,1,11
CCCN(CCC)CCNC(=O)C1CC(=O)N(c2ccc(OC)cc2)C1c1ccc(OC)cc1 (centres undefined),0,0.17,1.1,1,-5
CCc1ccc(NC(=O)N(CCCN2CCOCC2)C(C)c2cc3cccc(OC)c3o2)cc1 (centres undefined),68*,-4.9,0.6,0.3,40
CCCCC(=O)OCCNC(=O)c1cc2ccccc2oc1=O,32,0.18,0.4,0.7,59*
COc1ccccc1-c1cc(=O)c2c(O)ccc([N+](=O)[O-])c2o1,·,-0.26,·,·,·
Cc1ccc2c(c1)N(CC(=O)O)C(=O)CO2,-5,0.26,0.9,1,5
CN(C)CCN(Cc1ccccc1)c1nccc(N(C)C)c1C#N,23,0.53,0.9,0.8,12
CCOc1ccc(NC2=NCC(=O)N2CCc2ccccc2)cc1,44,-0.19,0.3,0.6,67*
OCCn1c(SCCOc2ccccc2F)nc2ccccc21,52*,-1.2,0.1,0.5,94*
Cc1ccc(-n2nc(C)c(C3C(C#N)=C(N)OC4=C3C(=O)CCC4)c2Cl)cc1 (centres undefined),53*,·,0.1,0.5,91*
CC1(C)CC(=O)c2c(O)cc(OCc3ccc([N+](=O)[O-])cc3)cc2O1,3,·,1,1,-4
Cc1ccc(CNC(=O)CN(C)S(=O)(=O)c2cccc3cccnc23)cc1,42,-0.06,0.1,0.6,88*
COCCNC(=O)C1CCCN(c2nn3c(=O)cc(C)nc3s2)C1 (centres undefined),13,0.22,0.9,0.9,6
COc1ccc2[nH]c(C(=O)O)c(NS(=O)(=O)c3ccc(Cl)s3)c2c1,99*,-1.1,0.2,0,79*
CCOc1ccc(C2Sc3ccccc3NC3=C2C(=O)OC3)cc1 (centres undefined),56*,-4.1*,0.3,0.4,68*
Cc1cnc(NC(=O)CSc2ccc(Cl)cc2)s1,49,-2.7,0.3,0.5,69*
SMILES,CYP2C9 inhib,Cav32 inh,CYP2C19 activ,CYP2C9 activ,CYP2C19 inhib
CC1CCC(NC(=O)CN2CCC(n3nnc4cc(F)ccc43)CC2)CC1 (centres undefined),11,0.25,0.7,0.9,32
N[C@@H](CO)c1nnc([C@H](CCC(=O)O)NC(=O)C2CCNCC2)o1,·,1.4,·,·,·
Cc1ccccc1NC1C=CS(=O)(=O)C1 (centres undefined),5,0.82,0.9,0.9,9
COc1cccc(-c2nc(CS(=O)(=O)CC(=O)N3CCN(C)CC3)c(C)o2)c1,·,-0.0088,·,·,·
Cc1cc(C)c2[nH]c(=O)c(C(c3nnnn3C3CCCC3)N3CCOCC3)cc2c1 (centres undefined),-10,·,1.1,1.1,-14
CC(=O)Nc1cn(C(C)=O)c(C)n1,19,-0.9,1,0.8,-1
COC(=O)c1ccccc1NC(=O)c1cccc(NC(=O)CSCc2ccccc2)c1C,-35,-0.31,1.2,1.4,-16
COC(=O)NC(=S)Nc1ccc(Oc2ccc(Cl)cc2Cl)c(Cl)c1,·,-0.079,·,·,·
COC(=O)c1cc2occc2n1Cc1ccc(Cl)cc1,11,-1.5,1,0.9,2
O=C(CCCn1c(=O)c2sccc2n(Cc2ccc(F)cc2)c1=O)NCc1ccco1,69*,-3.6,0.2,0.3,80*
CCCc1cc(C(=O)NCCc2ccc(OC)c(OC)c2)no1,68*,1.2,0.1,0.3,94*
N#C/C(=C\c1cc([N+](=O)[O-])c(N2CCOCC2)cc1N1CCOCC1)c1nc2ccccc2[nH]1,97*,-0.49,0.1,0,91*
c1ccc(OCc2nn3c(-c4ccco4)nnc3s2)cc1,49,0.55,0.3,0.5,67*
CCOC(=O)C1=NN(c2ccc(C)cc2)C2(S1)SC(C(C)=O)=C(C)N2c1ccccc1 (centres undefined),54*,-3.4,0.6,0.5,39
O=C(Cn1c(C(F)(F)F)nc2ccccc21)c1ccc(Br)cc1,-3,-0.029,1.1,1,-11
CCOC(=O)N1CCN(S(=O)(=O)c2cccc3cccnc23)CC1,-230,1.9,0.1,3.3*,91*
CC(/C=N/NC(=O)c1cc(-c2ccc(Cl)cc2)nc2ccccc12)=C\c1ccco1,89*,-2.5,1,0.1,5
CSc1n[nH]c(NCc2cccs2)n1,-8,-0.47,1.1,1.1,-9
O=c1c2ccccc2nnn1CSc1nnc(-c2ccco2)o1,39,-2.2,0.6,0.6,35
O=C(Cn1c(-c2ccccc2)noc1=O)Nc1ccc(S(=O)(=O)N2CCOCC2)cc1,73*,-1.1,0.8,0.3,23
COc1ccc(C(C(=O)NC(C)(C)C)N(Cc2ccco2)C(=O)CCC(=O)Nc2cc(C)on2)cc1 (centres undefined),69*,0.29,0.6,0.3,38
COc1ccc(CCNC(=O)c2cc3c(=O)n4cccc(C)c4nc3n(Cc3ccncc3)c2=N)cc1,87*,·,0.1,0.1,90*
COc1ccc(NC(=S)Nc2ccccc2F)c(OC)c1,-14,-0.38,0.5,1.1,47
Cc1ccc(S(=O)(=O)Nc2cccnc2)cc1,2,-0.23,0.8,1,15
